Reference: PubChem BioAssay AID2315 (National Center for Advancing Translational Sciences (NCATS), 2010)
The campaign covered roughly 290,000 compounds. About 27,000 (9.3%) were called active. No stated cut-off is given here; in the data, active means inhibition mostly above about 28% (no sharp cut-off); inactive means mostly below about 43%. The list comes from a sample in which actives are over-represented; it also holds similar structures and randomly drawn compounds.

assay: A qHTS for Small Molecule Inhibitors of Shiga Toxin; conditions: Vero cells, Shiga toxin protein synthesis inhibition reporter; at 38.7 µM, active compounds read high; further: 0% is about no effect

Row | SMILES | inhibition
1 | CCCc1nc(SCC(=O)N2CCCC2)c2c(=O)n(C)c(=O)n(C)c2n1 | -3.54% (inactive)
2 | COc1cc(/C=N/NC(=O)c2ccc(N3CCCC3=O)cc2)ccc1O | 56.5% (active)
3 | O=C(CSc1nc(O)c(Cc2ccccc2)c(=O)[nH]1)Nc1nc2c(s1)CCCC2 | 40.8% (active)
4 | O=C(Nc1ccc(C(=O)O)c(O)c1)c1ccccc1 | 2.52% (inactive)
5 | NS(=O)(=O)c1ccc(-c2ccc(/C=C3\SC(=O)NC3=O)o2)cc1 | -1.11% (inactive)
6 | CCCOC(=O)C1=C(C)NC2=C(C(=O)C(C(=O)OC)C(C)C2)C1c1ccc(N(C)C)cc1 (stereo not drawn) | 16.2% (inactive)
7 | Cc1c(C(=O)N/N=C/c2ccccc2)[nH]c2c([N+](=O)[O-])cccc12 | -9.32% (inactive)
8 | Oc1ccc(Cl)cc1C1C=C(c2ccc3c(c2)OCO3)NC(c2ccc(F)c(Br)c2)N1 (stereo not drawn) | 93.1% (active)
9 | C/C(=N\NC(=O)c1ccoc1C)c1ccccc1O | 104% (active)
10 | COc1cc(OC)cc(C(=O)N[C@H](C(=O)Nc2nc3ccccc3[nH]2)C(C)C)c1 | -3.89% (inactive)
11 | O=C(/C=C/Nc1ccccc1)c1cnc(-c2ccccc2)s1 | -10.9% (inactive)
12 | COc1ccc(F)cc1S(=O)(=O)Nc1ccc2c(c1)OCO2 | -6.49% (inactive)
13 | CN(CC(=O)Nc1ccccc1C(F)(F)F)C(=O)Cc1ccccc1F | 16.3% (inactive)
14 | CCCc1nn2c(=O)cc(CSCC(=O)Nc3cccc(C)c3)nc2s1 | 9.11% (inactive)
15 | Cc1nnc(NC(=O)CCCOc2ccccc2)s1 | -8.1% (inactive)
16 | CSc1ccc(/C=C/C(=O)NC23CC4CC(CC(C4)C2)C3)cc1 | 103% (active)
17 | CCN(CC)C(=O)C(=O)Nc1cccc(Br)c1 | 106% (active)
18 | COc1ccc2c(CC(=O)N3CCc4cc(OC)c(OC)cc4C3)coc2c1 | -3.55% (inactive)
19 | COc1cc(-c2noc(C3CCCN(S(=O)(=O)c4cccc(Cl)c4)C3)n2)cc(OC)c1OC (stereo not drawn) | -8.14% (inactive)
20 | NC(=O)c1cc(-c2cccnc2)nc2ccc(Br)cc12 | 20% (inactive)
21 | Cc1ccc(NS(=O)(=O)c2ccc3c(c2)NC(=O)CO3)cc1 | -11.9% (inactive)
22 | CCCCCOc1ccc(CSC2=NCCN2)cc1[N+](=O)[O-] | 63.7% (active)
23 | CC(=O)Nc1cccc(C(=O)Nc2nc(C)cs2)c1 | 42.6% (inactive)
24 | COc1ccc(S(=O)(=O)N2CCSCC2)cc1 | -9.94% (inactive)

Row | SMILES | inhibition
25 | CCN1CCCC1CNC(=O)c1cc2cc(OC)c(OC)cc2[nH]1 (stereo not drawn) | -5.24% (inactive)
26 | CCn1c(=S)sc2c(=O)n(CC(=O)Nc3cccc(Br)c3)c(C)nc21 | 13.8% (inactive)
27 | Cc1cc(C(=O)N/N=C\C(Br)=C\c2ccccc2)c(C)o1 | 54.6% (inactive)
28 | Cc1ccc(C(=O)NCC(=O)NCc2cc(=O)n(C)c(=O)n2C)cc1 | -10.2% (inactive)
29 | Cc1ccc(-n2cc3ccc([N+](=O)[O-])cc3n2)cc1 | 57.1% (active)
30 | COc1ccccc1-c1c(C)nn2c(C)c(C(C)=O)cnc12 | 3.88% (inactive)
31 | COC(=O)c1sc(NC(=S)NC(=O)c2ccc(C)cc2)nc1C | 38.9% (inactive)
32 | Cc1cccc(OC(=O)c2sc3ncn(C)c(=O)c3c2C)c1 | 67.1% (active)
33 | COc1cc(OC)c(C(=O)Nc2ccccc2-c2ccccc2)cc1OC | -5.65% (inactive)
34 | CN(c1ccc(O)cc1)c1nc(-c2cccnc2)cs1 | 64.4% (active)
35 | COc1ccc(S(=O)(=O)N(CC(=O)N/N=C/c2ccc(C(=O)O)cc2)Cc2ccccc2)cc1OC | 1.95% (inactive)
36 | COc1cc(C(=O)NCCOC(=O)c2cccc(N(C)C)c2)cc(OC)c1OC | -2.34% (inactive)
37 | Cc1cccc(N(Cc2ccccc2)C(=O)c2ccccc2F)c1 | 41.2% (inactive)
38 | CCCCCOC(=O)NCCOC(=O)Nc1ccc(C(=O)OCC)cc1 | -13.5% (inactive)
39 | Cn1nnnc1SCC(=O)Nc1nc2ccccc2s1 | 25.2% (inactive)
40 | Cc1cc(C)cc(NC(=O)N(C)Cc2ccccc2)c1 | 13.5% (inactive)
41 | CCC(=O)Nc1ccc(C(=O)Nc2cc(C)on2)cc1 | 37.1% (inactive)
42 | CC(=O)Nc1cccc(C(=O)OCN2C(=O)c3ccccc3C2=O)c1 | -7.54% (inactive)
43 | COC(=O)c1ccccc1NC(=O)c1ccc(C#N)cc1 | 8.5% (inactive)
44 | O=C(OCCN1C(=O)c2ccccc2C1=O)Oc1ccccc1 | -2.38% (inactive)
45 | O=C(NC1CCCC1)C(c1ccco1)N(C(=O)c1csnn1)c1ccccc1 (stereo not drawn) | -6.47% (inactive)
46 | Cc1nc(-c2ccccc2)sc1C(=O)/C=C/N(C)C | 127% (active)
47 | c1ccc(C2=Nc3cccc4cccc(c34)N2)cc1 | 3.03% (inactive)
48 | O=C(c1cc(-c2cccs2)on1)N1CCCCC1 | 124% (active)

Row | SMILES | inhibition
49 | CCOCCCN1C(=O)C2C(C(=O)Nc3ccc(OCC)cc3)C3C=CC2(O3)C1C(=O)NC1CCCCC1 (stereo not drawn) | -6.78% (inactive)
50 | COc1cccc(NC(=O)NCc2ccc(F)cc2)c1 | 43.7% (active)
51 | Cn1c(=NC(=O)CSCC(=O)N2CCCCC2)sc2ccccc21 | 20.2% (inactive)
52 | Cc1ccccc1N1CCN(C2CCCN(C(=O)c3cn4c(C)cccc4n3)C2)CC1 (stereo not drawn) | -3.16% (inactive)
53 | O=C(c1ccccc1)c1ccc(C(=O)N2CCN(c3ccccc3)CC2)cc1 | 30.8% (inactive)
54 | Cc1ccc(N(CC(=O)NCC2CCCO2)C(=O)CNS(=O)(=O)c2ccc(Cl)cc2)cc1 (stereo not drawn) | -7.51% (inactive)
55 | CC(C)c1nnc(NC(=O)COC(=O)/C=C/c2ccc([N+](=O)[O-])cc2)s1 | -13.2% (inactive)
56 | CCCn1nnnc1NCc1ccc(CC)cc1 | -8.65% (inactive)
57 | CC(=O)Nc1ccc(NC(=O)CCCNC(=O)c2ccc(Cl)cc2)cc1 | 3.88% (inactive)
58 | CCc1c(C)c2ccc(OC3CCCCC3=O)cc2oc1=O (stereo not drawn) | 28% (inactive)
59 | Cc1nc(N2CCCCC2)sc1C=O | 17.8% (inactive)
60 | O=S(=O)(c1ccc(Cl)cc1)c1nc(-c2ccccc2F)oc1NCCN1CCOCC1 | -6.01% (inactive)
61 | Cc1nc(C(=O)Nc2ccc(Cl)cc2)sc1C1(C)CC(c2ccccc2)=NO1 (stereo not drawn) | -2.44% (inactive)
62 | Cc1c(C)c2ccc(OCC(=O)N3CCC(C(=O)O)CC3)c(C)c2oc1=O | -1.33% (inactive)
63 | CCc1ccc2c(c1)C(c1ccc([N+](=O)[O-])cc1)=NNC(c1ccccc1)=N2 | 31.4% (inactive)
64 | CC(=O)Nc1ccc(/C=C/C(=O)c2ccccc2)cc1 | 58.1% (active)
65 | COc1cccc(C(=O)NCCSc2ccc(Br)cc2)c1 | 0.537% (inactive)
66 | CN(C)c1ccc(/C=C/C(=O)c2ccc(C(C)(C)C)cc2)cc1[N+](=O)[O-] | 27.8% (inactive)
67 | CCN(CC)CCCNC(=O)Cn1cnc2sc(C)c(S(=O)(=O)N3CCN(c4ncccn4)CC3)c2c1=O | -11.2% (inactive)
68 | COc1ccc(-c2nc(CS(=O)(=O)CC(=O)NCc3cccc(Br)c3)c(C)o2)cc1 | 4.36% (inactive)
69 | COc1ccccc1/C=N\Nc1cc(C)nc(-n2nc(C)cc2C)n1 | -8.59% (inactive)
70 | O=S(=O)(NC1CCCCC1N1CCCCC1)c1ccc(Cl)cc1 (stereo not drawn) | -21.5% (inactive)
71 | O=C(Nc1ccc(Br)cc1)c1cc(S(=O)(=O)Nc2ccccn2)ccc1Cl | -18.3% (inactive)
72 | O=c1c2c(-c3ccccc3)ccnc2[nH]n1-c1ccccc1 | 38.7% (inactive)

Row | SMILES | inhibition
73 | O=CN1CCN(C(=O)c2ccc(Br)o2)CC1 | 17.4% (inactive)
74 | COc1nnc(-c2ccc(C)c(S(=O)(=O)N(C)C)c2)c2ccccc12 | 22.7% (inactive)
75 | c1ccc(-c2noc(-c3cccs3)n2)nc1 | 15% (inactive)
76 | N#CCc1ccc(NC(=O)c2ccccc2C(=O)Nc2ccc(CC#N)cc2)cc1 | 57.5% (active)
77 | O=C(Nc1cccc2ncccc12)c1ccc(-c2ccc(Cl)cc2Cl)o1 | -17.2% (inactive)
78 | Cc1ccc(Oc2cc(NC(=O)CCCn3nc(C)c([N+](=O)[O-])c3C)cc([N+](=O)[O-])c2)cc1 | 9.13% (inactive)
79 | CCOc1cc(/C=N/NC(=O)CN2CCCCC2)ccc1O | -8.43% (inactive)
80 | O=C(NCc1ccco1)/C(=C/c1cccc([N+](=O)[O-])c1)NC(=O)c1ccco1 | -2.89% (inactive)
81 | COc1ccc2c(c1)c1nc3n(c(=O)c1n2CC(=O)Nc1ccccc1)CCS3 | 10.6% (inactive)
82 | O=C(O)c1ccccc1-c1ccccc1C(=O)NCc1cccnc1 | -3.52% (inactive)
83 | NC(=O)C1CCN(C(=O)c2ccc3c(=O)n(Cc4cccc(Br)c4)c(=S)[nH]c3c2)CC1 | 0.712% (inactive)
84 | CCN(CC)CCN1C(=O)C(=O)/C(=C(/O)c2cnn(-c3ccccc3)c2C)C1c1cccs1 (stereo not drawn) | 79.5% (active)
85 | Cc1ccc(NC(=O)O/N=C/c2cccc([N+](=O)[O-])c2)cc1 | 70.8% (active)
86 | O=C(CN1CCN(c2ccc(F)cc2)CC1)Nc1ccccc1 | -6.95% (inactive)
87 | O=C(CSc1nc2ccccc2o1)N1CCN(c2ccc(Cl)cc2)CC1 | -1.01% (inactive)
88 | COc1ccc(CNc2ccc3c(c2)CCC3)cc1OC | 37.9% (inactive)
89 | Cc1ccc(S(=O)(=O)N(NC2=NS(=O)(=O)c3ccccc32)C(=O)c2ccccc2)cc1 | -6.05% (inactive)
90 | CCC1S/C(=N/N=C/c2ccco2)NC1=O (stereo not drawn) | 22% (inactive)
91 | O=C(Oc1ccc(-c2nc(-c3ccccn3)no2)cc1)c1ccccc1 | 33% (active)
92 | CCCCNC(=O)N(O)C1N(/N=C/c2ccccc2O)C(=S)SC1(C)C (stereo not drawn) | 34.2% (active)
93 | CCOc1ccc(CN2CCNC(=O)C2CC(=O)NCCCC2CCCC2)cc1 (stereo not drawn) | 19% (active)
